# Assays:
# Assay in all cases: DAPPL (digital affinity profiling via proximity ligation, sequencing); 10 mM Tris-HCl pH 7.5, 50 mM NaCl, 1 mM DTT, 4% glycerol, room temperature, 30 min; GST-TFs on glutathione beads, 16-mer random dsDNA library, 0.1% formaldehyde crosslink after washing; high values mean tight binding
# [1] = target: T1, FLI1 (Homo sapiens, UniProt Q01543 1-452); conditions: protein: recombinant; tags: N-terminal GST; dsDNA, one strand shown
# T1 sequence: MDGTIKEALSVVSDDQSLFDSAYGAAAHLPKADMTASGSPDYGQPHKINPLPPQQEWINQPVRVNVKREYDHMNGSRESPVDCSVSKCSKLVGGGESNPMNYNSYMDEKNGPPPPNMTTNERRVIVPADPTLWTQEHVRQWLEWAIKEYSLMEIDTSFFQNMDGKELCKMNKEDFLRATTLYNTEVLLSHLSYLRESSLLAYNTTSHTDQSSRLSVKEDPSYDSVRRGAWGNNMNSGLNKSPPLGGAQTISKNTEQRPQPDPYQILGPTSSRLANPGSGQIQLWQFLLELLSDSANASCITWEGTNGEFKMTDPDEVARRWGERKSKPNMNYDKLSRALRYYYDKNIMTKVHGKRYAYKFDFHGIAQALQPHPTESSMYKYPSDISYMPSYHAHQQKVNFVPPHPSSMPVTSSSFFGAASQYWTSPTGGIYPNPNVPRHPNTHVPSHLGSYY
# Summary of the method: (§1)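 A tag-only sample was pooled with DNA-barcoded human transcription factors that had been expressed in yeast as GST fusions and captured on glutathione beads. The pools were incubated for 30 min at room temperature with 200 nmole of a random double-stranded 16-mer DNA library in Tris/NaCl/DTT/glycerol buffer, then washed, crosslinked with 0.1% formaldehyde, proximity-ligated (BsaI/T4 ligase, 1 h, 37 °C), PCR-amplified and sequenced on an Illumina NextSeq500. Binding signal is each hexamer's read frequency for a factor divided by its frequency for the tag-only sample.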
# [2] = target: T2, ELK1 (Homo sapiens, UniProt P19419 1-428); conditions: protein: recombinant; tags: N-terminal GST; dsDNA, one strand shown
# T2 sequence: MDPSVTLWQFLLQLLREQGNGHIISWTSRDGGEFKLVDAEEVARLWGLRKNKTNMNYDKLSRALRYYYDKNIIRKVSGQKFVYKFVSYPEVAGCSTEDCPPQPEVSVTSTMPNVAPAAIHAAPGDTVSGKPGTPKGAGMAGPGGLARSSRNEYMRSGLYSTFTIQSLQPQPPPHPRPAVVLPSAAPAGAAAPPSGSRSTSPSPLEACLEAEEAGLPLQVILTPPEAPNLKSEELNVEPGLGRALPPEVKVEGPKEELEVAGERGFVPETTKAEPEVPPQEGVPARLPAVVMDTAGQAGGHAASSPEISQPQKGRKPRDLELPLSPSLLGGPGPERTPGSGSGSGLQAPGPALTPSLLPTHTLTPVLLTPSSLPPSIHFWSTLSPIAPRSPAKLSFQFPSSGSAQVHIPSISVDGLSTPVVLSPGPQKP
# Summary of the method: as §1
# [3] = target: T3, GABPA (Homo sapiens, UniProt Q06546 1-454); conditions: protein: recombinant; tags: N-terminal GST; dsDNA, one strand shown
# T3 sequence: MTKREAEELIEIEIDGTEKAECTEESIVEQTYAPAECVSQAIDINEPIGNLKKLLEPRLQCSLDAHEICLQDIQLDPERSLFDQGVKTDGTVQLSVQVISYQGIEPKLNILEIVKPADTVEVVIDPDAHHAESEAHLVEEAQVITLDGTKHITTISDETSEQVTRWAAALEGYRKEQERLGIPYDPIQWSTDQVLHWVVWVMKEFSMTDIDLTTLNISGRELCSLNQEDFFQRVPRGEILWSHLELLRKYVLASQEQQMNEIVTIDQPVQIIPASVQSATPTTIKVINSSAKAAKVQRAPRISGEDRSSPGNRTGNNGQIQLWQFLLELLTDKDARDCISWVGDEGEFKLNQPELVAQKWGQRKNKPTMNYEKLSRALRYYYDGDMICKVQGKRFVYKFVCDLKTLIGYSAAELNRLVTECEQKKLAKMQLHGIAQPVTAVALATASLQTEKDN
# Summary of the method: as §1
# [4] = target: T4, ERG (Homo sapiens, UniProt P11308 1-479); conditions: protein: recombinant; tags: N-terminal GST; dsDNA, one strand shown
# T4 sequence: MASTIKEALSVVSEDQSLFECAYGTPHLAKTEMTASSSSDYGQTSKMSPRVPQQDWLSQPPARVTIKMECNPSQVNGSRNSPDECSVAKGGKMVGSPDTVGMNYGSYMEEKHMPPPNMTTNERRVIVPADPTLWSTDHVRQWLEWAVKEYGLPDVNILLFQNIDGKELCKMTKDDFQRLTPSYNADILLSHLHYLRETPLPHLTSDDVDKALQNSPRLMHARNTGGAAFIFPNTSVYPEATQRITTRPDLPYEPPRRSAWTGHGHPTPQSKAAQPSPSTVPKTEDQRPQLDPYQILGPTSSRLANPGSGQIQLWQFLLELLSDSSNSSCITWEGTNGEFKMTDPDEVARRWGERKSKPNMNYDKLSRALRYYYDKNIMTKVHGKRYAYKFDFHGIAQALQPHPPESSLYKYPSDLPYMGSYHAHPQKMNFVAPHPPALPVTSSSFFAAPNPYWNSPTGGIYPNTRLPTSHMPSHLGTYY
# Summary of the method: as §1
# [5] = target: ELF1 (Homo sapiens, UniProt P32519 1-619); conditions: protein: recombinant; tags: N-terminal GST; dsDNA, one strand shown
# Summary of the method: as §1
# [6] = target: T5, EHF (Homo sapiens, UniProt Q9NZC4 1-300); conditions: protein: recombinant; tags: N-terminal GST; dsDNA, one strand shown
# T5 sequence: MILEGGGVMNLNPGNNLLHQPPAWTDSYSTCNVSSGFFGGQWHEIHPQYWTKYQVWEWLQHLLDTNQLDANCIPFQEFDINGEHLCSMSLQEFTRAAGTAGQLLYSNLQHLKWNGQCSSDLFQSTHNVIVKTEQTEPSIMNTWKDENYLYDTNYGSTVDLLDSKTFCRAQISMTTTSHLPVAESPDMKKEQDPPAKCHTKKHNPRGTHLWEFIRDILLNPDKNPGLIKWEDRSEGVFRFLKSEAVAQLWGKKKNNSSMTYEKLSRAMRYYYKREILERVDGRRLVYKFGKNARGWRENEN
# Summary of the method: as §1
# [7] = target: SPI1 (Homo sapiens, UniProt P17947 1-270); conditions: protein: recombinant; tags: N-terminal GST; dsDNA, one strand shown
# Summary of the method: as §1
# [8] = target: SPIB (Homo sapiens, UniProt Q01892 1-262); conditions: protein: recombinant; tags: N-terminal GST; dsDNA, one strand shown
# Summary of the method: as §1
# [9] = target: T6, ELK3 (Homo sapiens, UniProt P41970 1-407); conditions: protein: recombinant; tags: N-terminal GST; dsDNA, one strand shown
# T6 sequence: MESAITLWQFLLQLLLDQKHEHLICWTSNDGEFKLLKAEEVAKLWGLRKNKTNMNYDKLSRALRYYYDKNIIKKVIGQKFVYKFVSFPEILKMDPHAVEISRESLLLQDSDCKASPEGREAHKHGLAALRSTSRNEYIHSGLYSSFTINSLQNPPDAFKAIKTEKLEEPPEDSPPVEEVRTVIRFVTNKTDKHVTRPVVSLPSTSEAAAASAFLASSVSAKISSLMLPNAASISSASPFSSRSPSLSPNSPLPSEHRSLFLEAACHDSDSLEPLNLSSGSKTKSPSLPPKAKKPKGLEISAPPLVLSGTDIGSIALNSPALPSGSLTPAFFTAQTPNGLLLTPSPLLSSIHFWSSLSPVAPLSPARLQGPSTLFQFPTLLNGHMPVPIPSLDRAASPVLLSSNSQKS
# Summary of the method: as §1
# [10] = target: T7, FEV (Homo sapiens, UniProt Q99581 1-238); conditions: protein: recombinant; tags: N-terminal GST; dsDNA, one strand shown
# T7 sequence: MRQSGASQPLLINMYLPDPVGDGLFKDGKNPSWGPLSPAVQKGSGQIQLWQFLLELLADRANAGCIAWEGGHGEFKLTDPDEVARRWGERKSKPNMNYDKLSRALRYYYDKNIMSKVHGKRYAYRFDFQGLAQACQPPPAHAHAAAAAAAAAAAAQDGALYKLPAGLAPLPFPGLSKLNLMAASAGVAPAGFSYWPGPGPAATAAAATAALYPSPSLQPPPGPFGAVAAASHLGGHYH
# Summary of the method: as §1
# [11] = target: ETV5 (Homo sapiens, UniProt P41161 1-510); conditions: protein: recombinant; tags: N-terminal GST; dsDNA, one strand shown
# Summary of the method: as §1
# [12] = target: HSF1 (Homo sapiens, UniProt Q00613 1-529); conditions: protein: recombinant; tags: N-terminal GST; chain copies: 3; dsDNA, one strand shown
# Summary of the method: as §1
# [13] = target: T8, SPIC (Homo sapiens, UniProt Q8N5J4 1-248); conditions: protein: recombinant; tags: N-terminal GST; dsDNA, one strand shown
# T8 sequence: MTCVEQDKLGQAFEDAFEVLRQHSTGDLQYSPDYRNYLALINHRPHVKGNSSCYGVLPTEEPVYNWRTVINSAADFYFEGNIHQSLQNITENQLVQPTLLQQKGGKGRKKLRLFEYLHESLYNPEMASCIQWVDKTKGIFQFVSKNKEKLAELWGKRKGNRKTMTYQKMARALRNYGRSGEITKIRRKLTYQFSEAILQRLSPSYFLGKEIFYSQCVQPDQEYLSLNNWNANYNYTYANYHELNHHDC
# Summary of the method: as §1
# [14] = target: ELF4 (Homo sapiens, UniProt Q99607 1-663); conditions: protein: recombinant; tags: N-terminal GST; dsDNA, one strand shown
# Summary of the method: as §1
# [15] = target: T9, ELK4 (Homo sapiens, UniProt P28324-2 1-405); conditions: protein: recombinant; tags: N-terminal GST; dsDNA, one strand shown
# T9 sequence: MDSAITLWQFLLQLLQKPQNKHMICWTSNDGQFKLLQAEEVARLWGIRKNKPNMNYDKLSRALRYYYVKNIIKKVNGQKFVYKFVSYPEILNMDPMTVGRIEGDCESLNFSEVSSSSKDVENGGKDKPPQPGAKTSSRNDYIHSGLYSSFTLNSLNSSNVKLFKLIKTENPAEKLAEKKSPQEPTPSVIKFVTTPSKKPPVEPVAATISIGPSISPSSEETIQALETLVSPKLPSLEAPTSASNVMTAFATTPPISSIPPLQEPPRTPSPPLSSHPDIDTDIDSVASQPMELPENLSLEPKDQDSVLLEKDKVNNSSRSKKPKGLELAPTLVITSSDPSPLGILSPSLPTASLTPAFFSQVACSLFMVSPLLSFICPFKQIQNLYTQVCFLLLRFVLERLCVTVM
# Summary of the method: as §1
# [16] = target: T10, ETV2 (Homo sapiens, UniProt O00321 1-342); conditions: protein: recombinant; tags: N-terminal GST; dsDNA, one strand shown
# T10 sequence: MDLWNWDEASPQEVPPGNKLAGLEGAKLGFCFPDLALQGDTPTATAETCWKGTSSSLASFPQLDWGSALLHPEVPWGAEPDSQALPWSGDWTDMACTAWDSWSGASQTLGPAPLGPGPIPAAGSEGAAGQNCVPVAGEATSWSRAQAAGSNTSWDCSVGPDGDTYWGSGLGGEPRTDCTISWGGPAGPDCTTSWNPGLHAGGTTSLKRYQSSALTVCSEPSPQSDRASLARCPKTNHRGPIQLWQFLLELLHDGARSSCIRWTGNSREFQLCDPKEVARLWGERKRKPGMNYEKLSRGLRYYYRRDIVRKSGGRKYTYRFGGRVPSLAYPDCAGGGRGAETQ
# Summary of the method: as §1
# [17] = target: T11, ELF3 (Homo sapiens, UniProt P78545 1-371); conditions: protein: recombinant; tags: N-terminal GST; dsDNA, one strand shown
# T11 sequence: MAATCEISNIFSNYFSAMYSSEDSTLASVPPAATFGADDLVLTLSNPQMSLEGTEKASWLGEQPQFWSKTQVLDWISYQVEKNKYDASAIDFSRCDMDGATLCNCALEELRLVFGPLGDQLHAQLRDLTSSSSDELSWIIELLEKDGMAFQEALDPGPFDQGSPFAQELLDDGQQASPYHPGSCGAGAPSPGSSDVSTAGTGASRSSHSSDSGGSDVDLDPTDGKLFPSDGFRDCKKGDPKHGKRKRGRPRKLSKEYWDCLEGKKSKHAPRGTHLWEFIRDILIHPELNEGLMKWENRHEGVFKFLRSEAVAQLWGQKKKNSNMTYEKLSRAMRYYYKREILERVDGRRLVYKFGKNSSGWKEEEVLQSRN
# Summary of the method: as §1
# [18] = target: CRX (Homo sapiens, UniProt O43186 1-299); conditions: protein: recombinant; tags: N-terminal GST; dsDNA, one strand shown
# Summary of the method: as §1
# [19] = target: ETV1 (Homo sapiens, UniProt P50549 1-477); conditions: protein: recombinant; tags: N-terminal GST; dsDNA, one strand shown
# Summary of the method: as §1
# Chain of ELF1 (P32519 whole entry): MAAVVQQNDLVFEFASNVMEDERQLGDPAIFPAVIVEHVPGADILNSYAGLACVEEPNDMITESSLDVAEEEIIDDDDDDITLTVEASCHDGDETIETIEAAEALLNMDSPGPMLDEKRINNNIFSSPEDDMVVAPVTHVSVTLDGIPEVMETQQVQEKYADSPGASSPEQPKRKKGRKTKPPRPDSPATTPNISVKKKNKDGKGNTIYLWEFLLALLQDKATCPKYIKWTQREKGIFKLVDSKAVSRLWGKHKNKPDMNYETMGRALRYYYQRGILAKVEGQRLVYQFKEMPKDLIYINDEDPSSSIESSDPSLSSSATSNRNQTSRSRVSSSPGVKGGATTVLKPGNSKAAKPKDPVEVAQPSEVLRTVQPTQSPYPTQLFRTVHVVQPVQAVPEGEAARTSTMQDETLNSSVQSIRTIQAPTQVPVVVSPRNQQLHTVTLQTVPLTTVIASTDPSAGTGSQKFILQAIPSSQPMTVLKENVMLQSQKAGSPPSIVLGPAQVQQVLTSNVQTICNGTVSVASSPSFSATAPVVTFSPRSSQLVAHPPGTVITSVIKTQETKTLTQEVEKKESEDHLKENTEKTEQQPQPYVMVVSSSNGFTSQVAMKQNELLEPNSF
# Chain of HSF1 (Q00613 whole entry): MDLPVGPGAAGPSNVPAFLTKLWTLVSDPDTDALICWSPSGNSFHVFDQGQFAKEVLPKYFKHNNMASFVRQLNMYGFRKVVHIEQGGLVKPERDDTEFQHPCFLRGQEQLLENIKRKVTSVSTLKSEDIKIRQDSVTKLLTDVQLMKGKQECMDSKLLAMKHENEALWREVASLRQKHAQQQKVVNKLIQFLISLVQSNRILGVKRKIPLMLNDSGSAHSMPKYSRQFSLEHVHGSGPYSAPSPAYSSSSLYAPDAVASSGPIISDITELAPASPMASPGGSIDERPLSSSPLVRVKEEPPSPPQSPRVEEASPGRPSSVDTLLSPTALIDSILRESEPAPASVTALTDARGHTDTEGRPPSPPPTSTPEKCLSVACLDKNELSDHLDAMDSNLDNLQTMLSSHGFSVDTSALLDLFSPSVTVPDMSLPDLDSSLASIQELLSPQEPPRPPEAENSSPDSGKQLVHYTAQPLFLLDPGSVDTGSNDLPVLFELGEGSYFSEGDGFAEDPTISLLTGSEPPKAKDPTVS
# Chain of ETV5 (P41161 whole entry): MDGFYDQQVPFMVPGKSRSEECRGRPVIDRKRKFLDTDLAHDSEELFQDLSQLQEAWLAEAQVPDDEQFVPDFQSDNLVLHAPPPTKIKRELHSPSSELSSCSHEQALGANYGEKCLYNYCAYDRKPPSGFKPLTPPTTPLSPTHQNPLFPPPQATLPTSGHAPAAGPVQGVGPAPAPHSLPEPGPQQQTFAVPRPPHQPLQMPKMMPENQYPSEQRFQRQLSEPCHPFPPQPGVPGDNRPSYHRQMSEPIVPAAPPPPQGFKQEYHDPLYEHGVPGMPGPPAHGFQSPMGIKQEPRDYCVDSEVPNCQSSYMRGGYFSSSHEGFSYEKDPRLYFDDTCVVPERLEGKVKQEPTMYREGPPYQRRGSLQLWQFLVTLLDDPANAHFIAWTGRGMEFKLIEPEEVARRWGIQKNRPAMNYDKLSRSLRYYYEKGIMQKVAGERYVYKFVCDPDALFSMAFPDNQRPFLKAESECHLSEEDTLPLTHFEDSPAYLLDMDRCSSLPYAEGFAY
# Chain of ELF4 (Q99607 whole entry): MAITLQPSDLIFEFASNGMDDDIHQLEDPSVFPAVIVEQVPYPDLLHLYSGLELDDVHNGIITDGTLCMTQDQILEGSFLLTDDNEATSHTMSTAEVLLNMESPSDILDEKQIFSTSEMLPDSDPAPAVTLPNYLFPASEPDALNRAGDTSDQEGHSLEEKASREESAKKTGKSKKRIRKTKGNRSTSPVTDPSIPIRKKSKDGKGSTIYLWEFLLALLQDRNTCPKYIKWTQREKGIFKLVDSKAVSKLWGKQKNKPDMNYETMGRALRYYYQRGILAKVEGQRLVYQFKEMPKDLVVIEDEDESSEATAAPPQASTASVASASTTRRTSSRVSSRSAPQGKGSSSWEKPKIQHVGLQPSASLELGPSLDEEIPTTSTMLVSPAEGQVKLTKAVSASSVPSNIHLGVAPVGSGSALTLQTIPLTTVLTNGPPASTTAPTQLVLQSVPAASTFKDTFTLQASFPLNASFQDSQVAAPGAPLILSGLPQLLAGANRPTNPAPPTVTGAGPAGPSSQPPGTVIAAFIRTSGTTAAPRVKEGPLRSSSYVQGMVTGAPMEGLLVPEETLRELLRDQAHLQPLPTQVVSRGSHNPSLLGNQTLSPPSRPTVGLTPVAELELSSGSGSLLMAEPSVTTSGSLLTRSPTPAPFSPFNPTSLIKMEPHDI
# Chain of ETV1 (P50549 whole entry): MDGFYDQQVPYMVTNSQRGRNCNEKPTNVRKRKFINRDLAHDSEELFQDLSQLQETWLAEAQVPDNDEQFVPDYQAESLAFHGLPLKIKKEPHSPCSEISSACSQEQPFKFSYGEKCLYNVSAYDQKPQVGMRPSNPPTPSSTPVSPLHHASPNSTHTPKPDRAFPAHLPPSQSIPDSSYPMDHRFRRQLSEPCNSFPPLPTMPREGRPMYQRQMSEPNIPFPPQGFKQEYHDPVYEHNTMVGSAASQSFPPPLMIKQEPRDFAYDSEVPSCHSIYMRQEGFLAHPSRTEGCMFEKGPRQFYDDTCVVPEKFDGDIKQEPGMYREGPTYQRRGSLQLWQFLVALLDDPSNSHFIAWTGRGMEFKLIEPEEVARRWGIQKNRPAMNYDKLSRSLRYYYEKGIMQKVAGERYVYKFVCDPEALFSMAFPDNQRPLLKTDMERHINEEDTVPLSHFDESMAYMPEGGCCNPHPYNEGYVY
# Chain of CRX (O43186 whole entry): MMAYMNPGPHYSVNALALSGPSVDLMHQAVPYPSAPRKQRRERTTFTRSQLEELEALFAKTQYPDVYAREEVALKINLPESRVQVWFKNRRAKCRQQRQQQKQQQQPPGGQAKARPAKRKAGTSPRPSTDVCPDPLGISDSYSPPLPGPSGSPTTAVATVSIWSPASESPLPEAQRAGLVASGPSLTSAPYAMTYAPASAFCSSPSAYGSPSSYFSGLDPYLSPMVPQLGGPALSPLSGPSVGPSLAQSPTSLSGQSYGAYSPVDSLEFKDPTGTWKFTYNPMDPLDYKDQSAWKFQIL
# Chain of SPIB (Q01892 whole entry): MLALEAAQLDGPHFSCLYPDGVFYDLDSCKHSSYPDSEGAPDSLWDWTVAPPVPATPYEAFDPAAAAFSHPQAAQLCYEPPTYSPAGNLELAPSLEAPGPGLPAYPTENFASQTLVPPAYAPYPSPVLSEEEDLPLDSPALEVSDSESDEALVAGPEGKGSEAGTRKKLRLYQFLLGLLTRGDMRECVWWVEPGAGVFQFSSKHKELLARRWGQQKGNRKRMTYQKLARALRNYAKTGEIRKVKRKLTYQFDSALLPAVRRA
sequence,measurement,setting,value
TTCTAA,binding signal,[1],"1.28 fold enrichment (6-mer frequency, TF over GST control)"
same,binding signal,[2],"1.23 fold enrichment (6-mer frequency, TF over GST control)"
same,binding signal,[3],"1.2 fold enrichment (6-mer frequency, TF over GST control)"
same,binding signal,[4],"1.25 fold enrichment (6-mer frequency, TF over GST control)"
same,binding signal,[5],"1.23 fold enrichment (6-mer frequency, TF over GST control)"
same,binding signal,[6],"1.22 fold enrichment (6-mer frequency, TF over GST control)"
same,binding signal,[7],"1.14 fold enrichment (6-mer frequency, TF over GST control)"
same,binding signal,[8],"1.17 fold enrichment (6-mer frequency, TF over GST control)"
same,binding signal,[9],"1.08 fold enrichment (6-mer frequency, TF over GST control)"
same,binding signal,[10],"1.18 fold enrichment (6-mer frequency, TF over GST control)"
same,binding signal,[11],"1.22 fold enrichment (6-mer frequency, TF over GST control)"
same,binding signal,[12],"1.83 fold enrichment (6-mer frequency, TF over GST control)"
same,binding signal,[13],"1.13 fold enrichment (6-mer frequency, TF over GST control)"
same,binding signal,[14],"1.23 fold enrichment (6-mer frequency, TF over GST control)"
same,binding signal,[15],"1.22 fold enrichment (6-mer frequency, TF over GST control)"
same,binding signal,[16],"1.26 fold enrichment (6-mer frequency, TF over GST control)"
same,binding signal,[17],"1.04 fold enrichment (6-mer frequency, TF over GST control)"
same,binding signal,[18],"1.84 fold enrichment (6-mer frequency, TF over GST control)"
same,binding signal,[19],"1.21 fold enrichment (6-mer frequency, TF over GST control)"

# Source: publication PMC7862700, “An all-to-all approach to the identification of sequence-specific readers for epigenetic DNA modifications on cytosine”
